In PubChem BioAssay AID588852 (The Scripps Research Institute Molecular Screening Center, 2011) one finds inhibition data, which are given here for 87 compounds.

For orientation: inhibition means the drop in the measured response relative to a control, in per cent.

Among all 360,000 compounds or so, about 4,600 (1.3%) were called active.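 The calls were made as follows: active = percent inhibition above its own plate's cutoff, namely the mean of that plate's compound wells plus 3 SD; inactive = the rest.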 Shown is part of a subset that was picked to be rich in actives.

For this assay, the target named is Muscarinic acetylcholine receptor M1 (Homo sapiens) (UniProt P11229). Kind of assay: human M1 muscarinic receptor antagonists, primary screen, CHO-K1 cells, Fluo-8 calcium fluorescence, 1536-well (AID 588852).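 Also: peak over basal fluorescence ratio during 140 s after agonist addition; 0% = ACh EC80 plus DMSO and 100% = DMSO alone without agonist.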 The conditions noted are these: CHO-K1 hM1, Fluo-8 calcium fluorescence, ACh EC80 antagonist; at 3 µM; stronger effect = higher value.
Sequence of Muscarinic acetylcholine receptor M1 (Homo sapiens) (P11229 whole entry, looked up): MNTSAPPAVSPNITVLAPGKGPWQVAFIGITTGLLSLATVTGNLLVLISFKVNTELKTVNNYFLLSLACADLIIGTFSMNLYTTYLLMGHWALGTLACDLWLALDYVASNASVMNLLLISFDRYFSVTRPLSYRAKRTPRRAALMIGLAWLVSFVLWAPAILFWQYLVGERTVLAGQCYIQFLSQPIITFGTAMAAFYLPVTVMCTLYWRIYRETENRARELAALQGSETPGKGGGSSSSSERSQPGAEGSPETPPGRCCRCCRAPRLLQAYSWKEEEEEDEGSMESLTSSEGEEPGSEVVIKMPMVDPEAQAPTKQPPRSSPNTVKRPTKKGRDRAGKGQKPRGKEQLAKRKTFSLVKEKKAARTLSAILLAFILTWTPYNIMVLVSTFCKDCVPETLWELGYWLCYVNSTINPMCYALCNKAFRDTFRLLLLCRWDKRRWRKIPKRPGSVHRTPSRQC
On to `COc1ccccc1N1CCN(CC(=O)NCCc2ccc(S(N)(=O)=O)cc2)CC1`, for which the inhibition is 4.39% (inactive). Under `COc1cccc(-c2cnc3c(NC(C)=O)cc(-c4cc(F)ccc4OC)cn23)c1` stands 13.1% (inactive); under `Cc1ccccc1OCC(=O)NNC(=O)c1cc(S(=O)(=O)N(C)C)ccc1N1CCCC1`, -9.89% (inactive); under `COc1ccc(NC(=O)CN(C)C(=O)c2cccc(S(=O)(=O)N3CCN(c4ccccc4)CC3)c2)cc1`, 57.7% (active). Under `Cc1ccc(CN2CC(N3CCC(Cc4ccccc4)CC3)CS2(=O)=O)cc1` (configuration not stated) stands -11.4% (inactive); under `O=C1CCN(CCc2ccccc2)CCN1CCOc1ccccc1`, -21.3% (inactive). Under `O=C1C=C(c2ccccc2)CCC1` stands 6.35% (inactive); under `COc1cccc(CNc2nc(NCc3cccs3)nc3ccsc23)c1`, 51.9% (active); under `CCOP(=O)(OCC)C(Cc1ccccc1)N=C(c1ccccc1)c1ccccc1` (configuration not stated), -5.83% (inactive). Regarding `CCN1CCC2(CC1)N=C(c1ccc(F)cc1)C(=S)N2C(=O)c1ccc(C)cc1`, the inhibition was 90.6% (active). Under `Cc1ccc2nc(-c3ccco3)c(Cc3cccc(Cl)c3)n2c1` stands -5.65% (inactive); under `c1ccc2c(c1)CSc1sccc1C2=C1CCNCC1`, 99.6% (active). For `CC1CCCCN1CCCNC(=O)Cn1ncc2c([nH]c3ccccc32)c1=O` (configuration not stated), the inhibition was 3.02% (inactive).

As to `CCCC(CNC(=O)COC(=O)C1=NNC(=O)CC1)c1ccc(Cl)cc1Cl` (configuration not stated), the inhibition was -6.04% (inactive).

Consider `CC(=NNC(=O)c1ccc2nc[nH]c2c1)c1ccc(Br)cc1`, for which the inhibition is 35.2% (active). With `CC(C(=O)c1ccc(-c2ccccc2)cc1)[n+]1cccc(Br)c1` (configuration not stated), the inhibition is 35.1% (active). Under `Cc1cccc(C)c1NC(=O)c1ccc(CN2CCc3ccccc3C2)cc1` stands 4.61% (inactive); under `C=C1C(=O)[C@]23C[C@H]1CCC2[C@@]1(C)C(C[C@@H]3O)[C@](C)(C(=O)O)CC[C@@H]1O` (some centres not stated), -14.8% (inactive). For `CSCCC(NC(=O)COc1ccccc1)C(=O)Nc1ccc(C)cc1` (configuration not stated), the inhibition is -7.4% (inactive). As to `Cc1ccc(N(Cc2cc3ccccc3[nH]c2=O)C(=O)c2cccs2)cc1`, the inhibition was -3.76% (inactive). Take `O=c1c2c(ncn1Cc1ccccc1)nc1n2CCC1`: the inhibition is -9.57% (inactive). Under `Cc1ccc(-c2cnc(C(O)c3cc(Cl)cc(Cl)c3)[nH]2)cc1` (configuration not stated) stands 10.3% (inactive). Under `Cc1cccc(C(=O)N2CCC(c3nc4ccccc4s3)CC2)c1` stands 41.2% (active); under `O=C1CCc2cc(S(=O)(=O)N3CCC(C(=O)NCc4ccccc4Cl)CC3)ccc2N1`, -13.3% (inactive). For `CCOC(=O)Nc1ccc2c(c1)N(C(=O)CCCl)c1ccccc1[S@]2=O`, the inhibition was -17.2% (inactive). `C=Cn1cc[n+](CC(=O)c2ccc(OC)c(OC)c2)c1`: the inhibition is 8.24% (inactive).

As to `O=C(NCC(=O)N(CC1CCCO1)C(C(=O)NC1CCCCC1)c1ccccc1)c1ccco1` (configuration not stated), the inhibition is -7.84% (inactive).

Turning to `Cn1nnnc1SCC(=O)N1CCN(C(c2ccccc2)c2ccccc2)CC1`, the inhibition was -2.38% (inactive).

As to `Cc1cc(C)cc(OCC(=O)Nc2ccc(S(=O)(=O)Nc3ccccn3)cc2)c1`, the inhibition was -5.97% (inactive). Under `CCOC(=O)C1=CCC(c2ccc(F)cc2)N(S(=O)(=O)c2ccc(C)cc2)C1` (configuration not stated) stands 34% (active). Under `CCOC(=O)/C(N=Nc1cc(C(=O)O)cc(C(=O)O)c1)=C(\O)CCl` stands -12% (inactive); under `CC(C)C(=O)Nc1nnc(SCC(=O)N2C(C)CCCC2C)s1` (configuration not stated), -9.39% (inactive).

In the case of `O=Cc1cn(CCOc2ccc(F)cc2)c2ccccc12`, the inhibition is 7.49% (inactive). Under `CCCCOC(=O)c1ccc(N2C(=O)CC(N3CCN(C/C=C/c4ccccc4)CC3)C2=O)cc1` (configuration not stated) stands 23.9% (active). Under `COc1ccccc1C(=O)Nc1ccc(C)c(S(=O)(=O)N2CCCCC2)c1` stands 5.17% (inactive); under `Cc1ccc(S(=O)(=O)N2CCN(C)CC2)cc1`, -16.6% (inactive); under `CC1CCC2CCCCC2N1C(=O)c1cc([N+](=O)[O-])cc([N+](=O)[O-])c1` (configuration not stated), -3.75% (inactive).

On to `CCOc1ccccc1CN1CCN(C2CCC2)CC1CCO` (configuration not stated), for which the inhibition was -17.7% (inactive).

On to `CCOC(=O)C1CCN(Cc2nnc(-c3cccc(Br)c3)o2)CC1`, for which the inhibition is 35.9% (active). On to `CC(=O)c1ccc(N2CCN(C(=O)c3ccc4nc[nH]c4c3)CC2)cc1`, for which the inhibition was -1.75% (inactive). Under `CCc1nc2ccc(C(=O)N3CCN(S(=O)(=O)CC)CC3)cn2c1N(C=O)CCC(C)C` stands -13.9% (inactive); under `Cc1ccc(C(=O)NCC(c2cccs2)N(C)C)cc1S(=O)(=O)N1CCOCC1` (configuration not stated), 50.7% (active); under `CCOc1ccc(CCN2C(=S)N([C@@H](CC(C)C)CN3CCC[C@@H]3CN3C(=S)NC[C@@H]3Cc3ccc(O)cc3)C[C@@H]2CC(C)C)cc1`, 5.64% (inactive). Under `CC(=O)NC(c1cccs1)c1cc(Br)c2cccnc2c1O` (configuration not stated) stands -13.2% (inactive). On to `CSc1ccc(CNC(=O)C2(C)CCCN2C)cc1` (configuration not stated), for which the inhibition was -11.7% (inactive). For `O=C(Nc1ccncc1)c1cc2ccccc2o1`, the inhibition was 11.1% (active). Under `Cc1cc2nc(-c3ccco3)c(Cc3cccc(F)c3)n2c(C)c1Br` stands -9.48% (inactive); under `O=C(c1ccco1)N1CCN(CCOc2ccccc2)CC1`, -9.86% (inactive); under `COc1ccc(CCNC(=O)COC(=O)Cc2cc(OC)c(OC)c(OC)c2)cc1`, -5.89% (inactive). Under `Cc1ccc([C@@H]2CC(=O)[C@@H]3CN(S(=O)(=O)c4ccc(C)cc4)[C@H](c4ccccc4F)C[C@@H]3N2S(=O)(=O)c2ccc(Cl)cc2)cc1` stands -10% (inactive); under `Cc1nccn1-c1ccc(NC(=O)[C@H]2O[C@@H](n3cnc4c(N)ncnc43)[C@H](O)[C@@H]2O)cc1`, -16.5% (inactive); under `Cc1ccccc1C#CC1=CC(=O)CC(C)(C)C1`, -7.17% (inactive). Under `COc1ccccc1C(CNC(=O)c1cccc(NS(=O)(=O)c2ccc(Br)cc2)c1)N(C)C` (configuration not stated) stands 99.2% (active); under `CCC1Oc2ccccc2N(CC(=O)NCCCN2CCN(CC)CC2)C1=O` (configuration not stated), -1.31% (inactive); under `CC(C)OCCCNc1ncnc2c1[nH]c1ccc(F)cc12`, 49.6% (active). As for `COc1ccc(C(=O)NC2CCCc3c2cnn3-c2cccc(C)c2C)c(OC)n1` (configuration not stated), the inhibition is 46.9% (active). Take `CCN(CC)CCN(C(=O)c1cc(Cl)sc1Cl)c1nc2cc3c(cc2s1)OCO3`: the inhibition is 83.7% (active). Under `O=c1c2c(nc3n1CCCCC3)sc1c(O)cccc12` stands -13.7% (inactive). Under `Cc1cc(C)cc(OCC(=O)OCC(=O)NC2CCCC2)c1` stands 5.15% (inactive); under `Cc1nc2c(OCC(=O)C(C)(C)C)cccn2c1N(C)Cc1cccs1`, -8.77% (inactive).

Turning to `C[C@H]1CN([C@@H](C)CO)C(=O)CCCn2cc(nn2)CO[C@@H]1CN(C)S(=O)(=O)c1cccc(C#N)c1`, the inhibition is -7.84% (inactive). Regarding `Cc1cc(OCC(=O)NC2CCN(C)CC2)ccc1[N+](=O)[O-]`, the inhibition was -1.71% (inactive).

For `CCN1C(=O)[C@H]2[C@@H](c3ccccc3)N[C@]3(CCCN(Cc4ccc(C)cc4)C3=O)[C@H]2C1=O`, the inhibition is -5.93% (inactive). Under `Cc1nn(CCCC(=O)NCc2ccccc2Cl)c(=O)c2nccn12` stands -19.9% (inactive); under `CC(C)c1cccc(C(C)C)c1Nc1cn[nH]c1`, -0.55% (inactive). Under `CN(Cc1ccc(F)cc1)C(=O)COc1ccc2ccccc2c1` stands 24.7% (active); under `CCc1ccccc1NC(=O)NCCN1CCCCC1`, -20.3% (inactive); under `O=S1(=O)CCN(Cc2ccccc2)CC1`, -8.4% (inactive). Under `COc1ccc(CCNc2ncnc3nc[nH]c23)cc1OC` stands 5.06% (inactive).

As to `CC(C)(C)N1C(=O)c2c(C(=O)OCc3ccccc3)[nH]c(-c3ccccc3)c2C1=O`, the inhibition was -12.3% (inactive). Under `C[C@@H](C(=O)Nc1ccc2ccccc2c1)[C@@H]1C[C@@]1(C)[C@@H](NC(=O)c1cccnc1)c1ccccc1` stands -3.75% (inactive); under `COc1ccc(CN(C)C(=O)Cc2c[nH]c3ccccc23)c(OC)c1OC`, -18.1% (inactive); under `Cc1ccc(Cl)c(OCC(=O)NN2CCN(C)CC2)c1`, -16.2% (inactive). Under `COc1ccccc1C1SCCN1C(=O)c1ccc([N+](=O)[O-])cc1` (configuration not stated) stands 62% (active); under `CCOC(=O)C1(CCOC)CCN(Cc2ccc(C(=O)OC)cc2)CC1`, -9.07% (inactive); under `CN(C)C(=O)N1CCNCC1`, -11.2% (inactive). For `O=C(CNC(=O)c1ccccc1Br)NCCSc1ccc(Br)cc1`, the inhibition was -10.6% (inactive).

With `CCCCN1CC(N2CCN(Cc3cccc(C)c3)CC2)CS1(=O)=O` (configuration not stated), the inhibition was 8.04% (inactive). With `O=C(NC(Cc1ccc(O)cc1)C(=O)O)/C(=C/c1ccccc1)NC(=O)c1ccccc1` (configuration not stated), the inhibition is -14.6% (inactive). Under `CCc1ccc([C@@H]2CC(=O)[C@@H]3CN(S(=O)(=O)c4ccc(C)cc4)[C@H](c4ccc(Cl)cc4)C[C@@H]3N2S(=O)(=O)c2ccc(C)cc2)cc1` stands -3.63% (inactive); under `COc1ccc(NC(=O)C2Cc3c(-c4ccc5c(c4)OCO5)ccnc3O2)cn1` (configuration not stated), -14.1% (inactive). Under `CC1(c2cccc(Br)c2)NC(=O)N(CC(=O)NCCC2=CCCCC2)C1=O` (configuration not stated) stands -4.07% (inactive); under `COc1cccc(NC(=O)CN(C)C(=O)c2cc(Cl)nc3ccccc23)c1`, -8.88% (inactive).

For the compound `CCN(C(=O)COC(=O)c1c(C)nn(-c2ccccc2)c1Cl)c1c(N)n(Cc2ccccc2)c(=O)[nH]c1=O`, the inhibition is -4.94% (inactive). Under `COc1ccccc1-c1cc2nc(NCc3cccc(Cl)c3)ccn2n1` stands -15.4% (inactive); under `CSc1nsc(SC)c1NC(=O)OC1CCCCC1`, -9.68% (inactive). On to `CC1CCC2(CC1)NC(=O)N(CC(=O)NCc1ccco1)C2=O` (configuration not stated), for which the inhibition was 16.7% (inactive).
